# Calls of active or inactive are those of the source.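 The calls were made as follows, unless noted: active = NADPH fluorescence slope more negative than the mean of all samples by about 3 SD, 99.7% confidence; inactive = the rest.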
# Tests used:
# [1] = inhibitors of TNFa-induced NFkB p65 translocation, primary screen, imaging, HUVEC, MLSMR starter and 10KST1 sets (AID 438;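 active = inhibition above 20% together with a positive visual image hit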;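 also: compound added about 3h40 before a 20 min TNFalpha stimulation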;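 as to inhibition: signal is the nuclear over cytoplasmic p65 intensity ratio per well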); details: HUVEC TNFa-induced p65 nuclear translocation; cell count: measured here: nuclei count (cytotoxicity indicator), at 2.08 µM; inhibition: at 2 µM, stronger effect = higher value, 0% TNFa-plus-vehicle, 100% no-TNFa wells
# [2] = inhibitors of E-selectin induction by TNFa, primary screen, imaging, HUVEC, immunofluorescence, MLSMR starter and 10KST1 sets (AID 487;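 active = visually confirmed hit in the image check and inhibition above 20%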;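 as to inhibition: signal is fraction of cell area covered by stained E-selectin grains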;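 as to nuclei count: 100% = median nuclei count of all wells on the same plate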); details: HUVEC TNFalpha-induced E-selectin immunofluorescence imaging, at 2 µM; inhibition: stronger effect = higher value; nuclei count: measured here: cell number, toxicity
# [3] = DUSP6 inhibitors restoring Erk phosphorylation by chemical complementation, primary imaging in DUSP6-transfected HeLa (AID 609;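 active = compounds giving at least 50% inhibition in the cell-based MKP-3 phosphatase rescue imaging test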;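 as to inhibition: phospho-Erk level distribution per well compared with pooled transfected vehicle control wells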); details: HeLa MKP-3 transfected, phospho-Erk imaging KS statistic, at 10 µM, cells stimulated with TPA for 15 min
# [4] = target: Dual specificity protein phosphatase 6 (Homo sapiens) (UniProt Q16828); assay: as above; details: HeLa MKP-3 transfected, phospho-Erk imaging KS statistic; at 10 µM; stronger effect = higher value; cells stimulated with TPA for 15 min
# Chain of Dual specificity protein phosphatase 6 (Homo sapiens) (Q16828 whole entry, looked up): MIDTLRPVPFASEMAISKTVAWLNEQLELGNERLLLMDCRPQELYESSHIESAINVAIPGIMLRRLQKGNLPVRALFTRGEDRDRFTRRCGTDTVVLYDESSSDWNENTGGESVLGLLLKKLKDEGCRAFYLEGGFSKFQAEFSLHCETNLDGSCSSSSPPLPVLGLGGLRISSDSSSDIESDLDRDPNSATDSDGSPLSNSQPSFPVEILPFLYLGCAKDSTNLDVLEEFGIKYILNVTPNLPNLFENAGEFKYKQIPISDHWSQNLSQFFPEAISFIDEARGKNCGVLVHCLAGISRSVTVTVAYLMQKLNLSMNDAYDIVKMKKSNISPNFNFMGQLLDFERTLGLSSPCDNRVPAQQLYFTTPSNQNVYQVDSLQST
# [5] = target: Voltage-gated potassium channel subunit beta-2 (Rattus norvegicus) (UniProt P62483); assay: KvBeta enzyme negative modulators, primary screen, biochemical, NADPH fluorescence (AID 622;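 active = fluorescence slope higher than the sample average by over 3 SD, cut at about -0.22 in these data, passing the limit was not always enough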;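 also: slope of raw intensity against log time taken from 70 to 1610 s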); details: recombinant KvBeta, 4-cyanobenzaldehyde reduction, at 10 µM, stronger effect = higher value
# Chain of Voltage-gated potassium channel subunit beta-2 (Rattus norvegicus) (P62483 whole entry, looked up): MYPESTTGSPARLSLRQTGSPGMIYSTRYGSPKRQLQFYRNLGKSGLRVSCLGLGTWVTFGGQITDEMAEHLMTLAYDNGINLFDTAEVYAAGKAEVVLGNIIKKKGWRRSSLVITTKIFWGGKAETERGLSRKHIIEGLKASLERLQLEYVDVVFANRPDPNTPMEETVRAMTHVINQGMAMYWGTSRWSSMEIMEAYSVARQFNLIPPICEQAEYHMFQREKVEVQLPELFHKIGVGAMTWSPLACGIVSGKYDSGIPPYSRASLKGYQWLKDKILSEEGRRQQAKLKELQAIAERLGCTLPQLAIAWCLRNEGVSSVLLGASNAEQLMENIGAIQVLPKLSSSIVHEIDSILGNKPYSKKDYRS
# [6] = target: Voltage-gated potassium channel subunit beta-2 (Rattus norvegicus) (UniProt P62483); assay: KvBeta positive modulators, primary screen, biochemical, NADPH fluorescence (AID 623); details: Recombinant KvBeta, NADPH fluorescence decrease slope, 10 min; at 10 µM; stronger effect = lower value;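 also: fluorescence intensity change per second fitted from 20 to 320 s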
# [7] = target: Alpha-2C adrenergic receptor (Homo sapiens) (UniProt P18825); assay: modulators of alpha2C/GIRK thallium flux, primary screen, cell-based, HEK293 alpha2C/GIRK1/2 (AID 624;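 active = fluorescence slope after compound addition differing from the mean of all screened samples at 99.7% confidence, in either direction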;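 also: slope of fluorescence ratio to pre-addition baseline per second over 15 to 24 s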); details: thallium flux BTC fluorescence, at 10 µM, actives lie on both sides
# Chain of Alpha-2C adrenergic receptor (Homo sapiens) (P18825 whole entry, looked up): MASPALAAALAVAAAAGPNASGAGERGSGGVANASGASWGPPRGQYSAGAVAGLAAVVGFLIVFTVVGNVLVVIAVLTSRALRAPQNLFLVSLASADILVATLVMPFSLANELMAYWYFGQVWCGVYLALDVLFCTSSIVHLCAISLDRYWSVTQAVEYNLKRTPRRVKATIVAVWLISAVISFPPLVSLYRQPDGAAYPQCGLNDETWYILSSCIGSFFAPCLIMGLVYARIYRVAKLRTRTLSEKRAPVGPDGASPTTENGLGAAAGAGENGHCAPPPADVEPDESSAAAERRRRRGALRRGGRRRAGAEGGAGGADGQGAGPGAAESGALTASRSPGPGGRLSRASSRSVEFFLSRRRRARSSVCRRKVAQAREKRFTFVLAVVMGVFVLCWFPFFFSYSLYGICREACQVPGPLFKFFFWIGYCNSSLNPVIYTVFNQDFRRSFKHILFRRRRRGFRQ
# [8] = inhibitors of Chlamydomonas gravitaxis, primary screen, whole organism, Chlamydomonas reinhardtii, WT vs cilia-less mutant, absorbance, 96-well (AID 463189;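 active = inhibition at or above 50% relative to wild type and mutant plate controls; inactive = inhibition below 50%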;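 also: 0% = wild type cc124 cells in DMSO and 100% = ciliumless bld1 mutant cells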); details: OD600 absorbance, 2 days, at 10 µM, stronger effect = higher value
# [9] = measured here: cell density z-score
# [10] = measured here: nuclear c-Myc green intensity z-score
# [11] = measured here: nuclear pErk red intensity z-score, stronger effect = higher value
Compound,cell count [1],inhibition [1],inhibition [2],nuclei count [2] [%],"z-score [3, 9]","z-score [3, 10]","z-score [3, 11]",inhibition [4],fluorescence slope [5],NADPH fluorescence slope [6],slope [7],inhibition [8]
CN1CCN(Cc2c(O)ccc3c(-c4ccccc4)cc(=O)oc23)CC1,362,6% (inactive),-97.7% (inactive),124,0.437,-1.09,0.493,1.48% (inactive),-0.269 (inactive),-2.1e-05 (inactive),0.00684 (inactive),8.71% (inactive)
COC(=O)c1ccc(C2/C(=C(/O)c3ccc(OC)cc3)C(=O)C(=O)N2c2cc(C)on2)cc1 (stereo unspecified),311,-11.6% (inactive),-76.7% (inactive),138,0.558,-1.16,-1.06,1.6e-07% (inactive),-0.466 (inactive),-5.4e-05 (inactive),0.00772 (inactive),-6.24% (inactive)
CCOc1ccc(/C(O)=C2/C(=O)C(=O)N(c3nc(C)c(C)s3)C2c2ccco2)cc1 (stereo unspecified),326,13.9% (inactive),-54.1% (inactive),106,-0.851,0.684,1.89,-10.5% (inactive),-0.39 (inactive),-5.6e-05 (inactive),0.00508 (inactive),-2.1% (inactive)
C=CCNc1nc(-c2cccc(OC)c2O)nc2ccccc12,347,5.6% (inactive),-92.9% (inactive),101,-0.736,0.355,1.19,7.01% (inactive),-0.415 (inactive),-0.000104 (inactive),0.00503 (inactive),1.52% (inactive)
COc1cccc(C2C(C(=O)c3cccs3)=C(O)C(=O)N2c2cc(C)on2)c1 (stereo unspecified),316,-1.9% (inactive),-91.3% (inactive),148,-0.295,-1.2,1.95,-7.01% (inactive),-0.427 (inactive),-0.000129 (inactive),0.00539 (inactive),-2.3% (inactive)
O=c1[nH]c(-c2ccccn2)nc2ccccc12,336,-9% (inactive),-102% (inactive),126,0.0403,0.157,-1.25,1.48% (inactive),-0.555 (inactive),-4.4e-05 (inactive),0.00479 (inactive),34.7% (inactive)
CCCCc1cc(=O)oc2c(CN(C)C)c(O)c(Cl)cc12,409,-5.1% (inactive),-156% (inactive),164,-0.211,-0.0215,0.835,-5.26% (inactive),-0.163 (inactive),2.2e-05 (inactive),0.0046 (inactive),0.735% (inactive)
CCCc1cc(=O)oc2c(CN3CCCC3)c(O)c(Cl)cc12,371,-2.3% (inactive),-95.9% (inactive),144,0.942,-0.732,0.231,22.8% (inactive),-0.172 (inactive),-2.5e-06 (inactive),0.00449 (inactive),-0.278% (inactive)
CCO/C(C)=N/n1c2nc3ccccc3nc2c2c(=O)n(CC(C)C)c(C)nc21,369,1.4% (inactive),-12.8% (inactive),145,-0.809,0.23,0.00332,14% (inactive),-0.438 (inactive),-6e-05 (inactive),0.00351 (inactive),9.95% (inactive)
O=C(O)CCCCCN1C(=O)CCC1=O,376,-5.6% (inactive),-216% (inactive),154,-0.0667,-0.815,0.641,5.26% (inactive),-0.456 (inactive),-0.000125 (inactive),0.0074 (inactive),7.42% (inactive)
Cc1ccc(N2C(=O)C3ON(c4ccccc4)C(c4ccncc4)C3C2=O)cc1 (stereo unspecified),381,1.9% (inactive),-70.5% (inactive),142,-0.368,-0.198,0.0354,-8.76% (inactive),-0.416 (inactive),-0.000456 (active),0.0052 (inactive),12.5% (inactive)
Cc1ccccc1N1C(=O)C2ON(c3ccccc3)C(c3ccncc3)C2C1=O (stereo unspecified),337,-2.8% (inactive),-88.7% (inactive),156,-1.56,-0.511,0.414,-12.3% (inactive),-0.445 (inactive),-0.000127 (inactive),0.00538 (inactive),-10.6% (inactive)
CCOC(=O)N1CCN(/C=C(\C#N)c2nc3ccccc3s2)CC1,357,-3.2% (inactive),-5.3% (inactive),136,1.93,0.746,-0.877,7.01% (inactive),-0.404 (inactive),-0.000116 (inactive),0.0139 (inactive),-8.84% (inactive)
Cc1ccc2nc(NCc3ccccc3)[nH]c2c1,360,-2.3% (inactive),-217% (inactive),171,-0.018,-0.878,0.83,-14% (inactive),-0.447 (inactive),-0.00018 (inactive),0.00328 (inactive),24.8% (inactive)
Cc1cc(N2C(=O)C(=O)/C(=C(/O)c3ccccc3)C2c2cccc(Br)c2)no1 (stereo unspecified),298,-10.2% (inactive),-43.8% (inactive),93.2,0.294,-0.11,0.565,1.6e-07% (inactive),-0.473 (inactive),-3.5e-05 (inactive),0.00638 (inactive),-10.3% (inactive)
c1ccc(-c2nc(NCC3CCCO3)c3ccccc3n2)nc1 (stereo unspecified),365,0% (inactive),-106% (inactive),173,1.77,-0.891,-0.309,-1.75% (inactive),-0.436 (inactive),-0.000131 (inactive),0.00509 (inactive),24.6% (inactive)
CCc1cc(=O)oc2c(CN3CCCC3)c(O)c(Cl)cc12,285,-8.8% (inactive),-56.3% (inactive),98.8,1.82,-0.243,-0.206,21% (inactive),-0.247 (inactive),-3.3e-05 (inactive),0.0046 (inactive),-9.29% (inactive)
CC(C)c1nc2n[nH]c(N)c2c2c1CCC2,359,-3.7% (inactive),-74.3% (inactive),148,0.678,-1.06,0.961,5.26% (inactive),-0.409 (inactive),-0.000125 (inactive),0.007 (inactive),2.52% (inactive)
CC12CCC(C(=O)N(CCC#N)CCC#N)(CC1=O)C2(C)C (stereo unspecified),311,21.3% (inactive),-9% (inactive),92.1,-0.914,1.07,1.43,-12.3% (inactive),-0.505 (inactive),-9.3e-05 (inactive),0.00706 (inactive),20.6% (inactive)
CC(C)Cn1nc(NC(=O)C(C)(C)C)c2cc3ccccc3nc21,366,1.4% (inactive),-86.4% (inactive),160,-0.914,-0.417,1.07,-5.26% (inactive),-0.371 (inactive),-0.000242 (inactive),0.00396 (inactive),-27.1% (inactive)
CCCSc1nc(C)c(CC(=O)O)c(=O)[nH]1,381,-7.9% (inactive),-71.2% (inactive),190,-2.53,0.0307,-0.67,1.75% (inactive),-0.45 (inactive),-0.00012 (inactive),0.00515 (inactive),21.4% (inactive)
C=CCOc1nc(-c2ccncc2)nc2ccccc12,345,4.5% (inactive),-73.4% (inactive),130,0.583,-0.0101,-0.88,16.1% (inactive),-0.491 (inactive),-3.3e-05 (inactive),0.00589 (inactive),79.7% (active)
CCCc1cc(=O)oc2c(CN3CCN(C)CC3)c(O)c(Cl)cc12,332,1.4% (inactive),4.8% (inactive),163,1.29,-0.833,-1.37,1.6e-07% (inactive),-0.229 (inactive),-1.7e-05 (inactive),0.00587 (inactive),-8.3% (inactive)
Cc1ccc(N(Cc2cc3ccccc3[nH]c2=O)C(=O)c2ccco2)c(C)c1,332,-14.8% (inactive),-162% (inactive),173,0.558,-1.26,0.6,-14% (inactive),-0.459 (inactive),-0.000111 (inactive),0.00671 (inactive),12% (inactive)
COc1cccc(-c2nc(NC(C)C)c3ccccc3n2)c1O,342,-2.3% (inactive),-37.3% (inactive),152,-0.0785,0.53,0.295,1.6e-07% (inactive),-0.436 (inactive),-0.000146 (inactive),0.00488 (inactive),75.4% (active)
Cc1ccc(N2C(=O)C3ON(c4ccccc4)C(c4ccncc4)C3C2=O)c(C)c1 (stereo unspecified),326,-7.9% (inactive),-152% (inactive),164,0.138,-0.827,-0.00414,-12.3% (inactive),-0.437 (inactive),-0.000117 (inactive),0.00457 (inactive),0.697% (inactive)
COC(=O)C1=C(C)N=C2SC(C)C(=O)N2C1c1cccs1 (stereo unspecified),366,3.7% (inactive),-39.6% (inactive),142,1.89,-0.39,-0.931,22.8% (inactive),-0.426 (inactive),-0.000101 (inactive),0.00597 (inactive),14.7% (inactive)
CCOc1ccc(C2C(C(=O)c3ccc(C)o3)=C(O)C(=O)N2CCN2CCOCC2)cc1OC (stereo unspecified),248,-6% (inactive),-49.4% (inactive),93.8,0.462,0.354,0.737,-12.3% (inactive),-0.458 (inactive),-2.1e-05 (inactive),0.00423 (inactive),-15.3% (inactive)
